# High-throughput results (PubChem BioAssay)
# Pf growth 48h = inhibits P. falciparum growth in the first generation, 48 h; P. falciparum luciferase growth in erythrocytes, 48 h; actives 5.9% (n = 310,000); Potency, µM (top dose mostly 28.7 µM), without a hit: at the highest dose activity change, negative = inhibition, hits mostly inhibitors; also: potency is read from the fitted curve at half-maximal effect
#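 Firefly luciferase activity from engineered P. falciparum reports growth; inhibitors lower the luminescent signal. Cultures contained 2% hematocrit erythrocytes at 0.1% final parasitemia.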
# HCMV inh = inhibitors of human cytomegalovirus. HFF cells, HCMV-luciferase reporter, 72 h; active compounds read low. activity change, negative = inhibition, % at 57.5 µM. actives 4.5% (n = 410,000). AID 1259415; in the data active = activity change below about -60%; inconclusive = no clear call, values can overlap the other calls; inactive = above about -39%
#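 Two compound doses tested in HFFs infected with HCMV-luciferase, MOI 1 PFU/cell, 72 h at 37C. Lysate luminescence read with OneGlo; data normalized against buffer-only and 10uM Salinomycin inhibitor controls.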
# Pf growth 96h = inhibits malaria parasite growth, 96 h | actives 6.9% (n = 320,000) | P. falciparum luciferase reporter growth, 96 h | AID 504834 | Potency, µM (titrated, usually from 28.7 µM), for inactives: at the highest dose activity change, negative = inhibition, most hits filed as inhibitors; also: potency is read from the fitted curve at half-maximal effect
#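 Infected RBCs, 2% Hct / 0.05% parasitemia final; luciferase-reporter P. falciparum; cpd 96 h, 37 C, 5% CO2; luciferase detection reagent; luminescence.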
# HCV inh = inhibitors of hepatitis C virus infection; Huh7.5.1 HCVcc-Cre infection, luciferase reporter, 44 h; Potency, µM (highest dose often 41.8 µM), for the others: at the top dose activity change, negative = inhibition, most hits filed as inhibitors; actives 3.4% (n = 340,000); also: potency is read from the fitted curve at half-maximal effect
#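 A cell-based infection assay in which seeded cells (1,000 per well) receive test compound after 4 h, are inoculated with HCVcc-Cre at approximately 0.5 moi, and are incubated 44 h before luminescence detection.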
# LASV entry inh = blocks Lassa virus binding to or entry into cells; Lassa virus pseudotype entry inhibition, cell reporter; Potency, µM (series often up to 37.9 µM), without a hit: at the highest dose activity change, negative = inhibition, hits mostly inhibitors; actives 1.2% (n = 300,000); AID 540256; calls by dose curve; tested in HEK293 cells; also: potency is read from the fitted curve at half-maximal effect; nearly all actives have a fitted effect of over 50% in size
# Marburg entry inh = inhibitors of Marburg virus binding or cell entry; actives 1.8% (n = 300,000); Marburg virus pseudotyped entry inhibition, cell reporter; Potency, µM (top dose mostly 37.8 µM), inactives show top-dose activity change, negative = inhibition, most hits filed as inhibitors; calls by dose curve; tested in HEK293 cells; also: potency is read from the fitted curve at half-maximal effect
# An asterisk follows results filed as active; ? = inconclusive; . = no result shown; + = active, no number; ! = not confirmed by another sample; [ ] = another dose, or the depositor's remark. This is a sample that favours compounds with a hit; in the whole collection about 14% have one here. Unless noted, calls follow the shape of the dose curve; as a rule, active = well fitted inhibition curve with a large enough effect; inconclusive = small, poorly fitted or top-dose-only effect, or another doubt; inactive = no such curve, though single readings can be large or run the other way. % is scaled to controls: 0 for no effect and ±100 for the full control effect.
SMILES,Pf growth 48h,HCMV inh,Pf growth 96h,HCV inh,LASV entry inh,Marburg entry inh
O=C(Nc1ccnn1C1CCN(Cc2cc3ccccc3[nH]2)CC1)C1CCOC1 (stereo not drawn),-14%,?,5.2µM*,.,.,.
COc1ccc(NC(=O)CN(C)C(=O)CNC(=O)c2ccc3ccccc3c2)cc1,65%,30,42%,-17%,-1%,12%
Cc1ccc(S(=O)(=O)c2cc3ccccc3oc2=O)cc1,60%,-14,9%,4%,-29%,-16%[46.1 µM]
COc1ccc(C2=Nc3ccccc3N(C(=O)c3cnccn3)C2C(=O)NC2CCCC2)cc1 (stereo not drawn),.,59,.,.,.,.
CCc1cccc(NC(=O)CCC(=O)N2CCSc3ccccc32)c1,?,-66*!,-20%,-23%,-5%[46.1 µM],.
O=C(c1nc[nH]c1C(=O)N1CCc2ccccc2C1)N1CCc2ccccc2C1,41%,9,50%,22%,.,.
CCOC(=O)[C@@]1([C@@H](NC(=O)OC)c2cccc(F)c2)CCCC1=O,.,.,.,.,.,-13%[14.2 µM]
O=C(NC(NC(=S)Nc1ccccc1C(=O)O)C(Cl)(Cl)Cl)c1ccco1 (stereo not drawn),-3%,35,-30%,8%,1%,6%
Nc1nc(N)c2c(ccc3nccc32)[nH]1,1.7µM*,-96*,3.7µM*,?,.,.
CCOc1ccc(NC(=O)CCN2CCN(S(=O)(=O)c3cc(Cl)ccc3OC)CC2)cc1,?,-14,2.6µM*,?,-1%,14%
CC1Sc2ccc(C(=O)NCc3cccc(C(F)(F)F)c3)cc2NC1=O (stereo not drawn),?,0,-28%,22µM*,.,.
O=C(/C=C/c1cccs1)N1CCC2(CC1)Oc1ccc(F)cc1C(=O)C21CC(c2ccc(Cl)cc2)=NO1 (stereo not drawn),9.3µM*,-7,1.9µM*,2%,.,.
COc1cccc(NC(=O)CN(C)C(=O)/C=C/c2cn(Cc3ccccc3)nc2-c2cccnc2)c1,?,-6,?,?,-16%,-3%[46.1 µM]
CCNC(=O)C1(C)CCN(Cc2ccc(OC(F)(F)F)cc2)C1 (stereo not drawn),.,-2,.,.,.,.
Cc1ccccc1-n1nnnc1SCC(N)=O,21%,-4,-3%,8%,-6%,?
O=C(CCCCCn1c(=O)[nH]c2ccccc2c1=O)N1CCN(Cc2ccc3c(c2)OCO3)CC1,.,-19,11%,?,16µM*,?
Cc1ccc(C)c(CSc2nnc(-c3cccnc3)o2)c1,?,3,13µM*,.,-14%[14.3 µM],-22%
CN1CCCN=C1COC(=O)[C@@](O)(c1ccccc1)C1CCCCC1,.,.,.,.,.,-6%
N#CC1=C2N=C(N)c3ccccc3N2C2=C(C(=O)CCC2)C1c1ccccc1F (stereo not drawn),-34%,16,?,6%,.,.
COC(=O)C1CCN(C2CN(Cc3ccc([N+](=O)[O-])cc3)S(=O)(=O)C2)CC1 (stereo not drawn),.,8,.,.,.,.
CN(C)CCCn1c(NC(=O)C2CCCCC2)nc2ccccc21,23%,?,7%,?,6%,-9%
Cc1cc(S(=O)(=O)NCc2ccc(S(N)(=O)=O)cc2)c(C)s1,-6%,11,?,15%,2%,9%
COc1ccc(NC(=O)N(Cc2cc3cc(C)ccc3[nH]c2=O)CC2CCCO2)cc1 (stereo not drawn),3.3µM*,6,-13%,?,.,.
CCN1CCc2c(sc(-n3cccc3)c2C(CCC(C)C)NC(=O)NCCC(=O)OC)C1 (stereo not drawn),.,-4,.,.,?,.
O=C(C[n+]1cc(-c2ccc(Cl)cc2)n2c1CCC2)Nc1nc(-c2ccc(F)cc2)cs1,-3%,-63*,?,10µM*,.,9%
SMILES,Pf growth 48h,HCMV inh,Pf growth 96h,HCV inh,LASV entry inh,Marburg entry inh
C=CCn1c(SCC(=O)c2c(N)n(C3CC3)c(=O)[nH]c2=O)nnc1-c1ccc(OC)cc1,?,-7,?,?,2%,24%[46.1 µM]
COc1cc(OC)c(NS(=O)(=O)c2ccc3c(c2)NC(=O)CO3)cc1Cl,4%,-23,10µM*,-27%,.,.
COc1ccc2c(Cn3cnc4cc([N+](=O)[O-])ccc4c3=O)cc(=O)oc2c1,0%,.,6%,-5%,?,4.5µM*
Clc1cccc(Cl)c1CSc1nnc(-c2ccncc2)s1,2.6µM*,106,2.1µM*,?,0%,0%[46.1 µM]
CCC1CCc2sc(C(=O)NCc3ccccn3)cc2C1 (stereo not drawn),-16%,17,?,-9%,9%[46.1 µM],?
Cc1ccc(OCCCC(=O)Nc2ccc(S(=O)(=O)N3CCOCC3)cc2)cc1,?,-63*,-26%,?,.,.
Cc1cccc(Cn2c(SCc3ccc(C(=O)NCCc4ccccc4)cc3)nc3ccncc32)c1,.,-25,.,.,-24%[46.1 µM],-20%[46.1 µM]
COC[C@@H]1CCCN1c1ccc2c(c1)O[C@@H](COCc1ccccc1)CN([C@H](C)c1ccccc1)S2(=O)=O,.,-65*,.,.,.,.
COCCNC(=O)C1(C)CCCN(C(=O)c2cc(C)on2)C1 (stereo not drawn),.,3,.,.,.,.
COC(=O)c1ccc2nc(-c3ccc(C)cc3)c(Cc3ccccc3OC)n2c1,.,-4,.,.,.,.
Cc1ccc(C)c(OCCC(=O)Nc2ccc(S(=O)(=O)N3CCCC3)cc2)c1,?,-29,9.3µM*,8.9µM*,.,.
CCCCCCCCCC[n+]1cccc(C(=O)N(CC)CC)c1,3.7µM*,-23,3.7µM*,0%,14%,19%
CC1(C)Oc2ccc3ccc(=O)oc3c2[C@@H](O)[C@@H]1O,?,-11,70%,12%,.,.
Cc1csc(NC(=O)Cc2coc3cc(C)c(C(C)C)cc23)n1,.,-89*,5%,10µM*,2.8µM*,4µM*
COc1cccc(-c2c(-c3cc(OC)cc(OC)c3)n(C)c3ccc(-c4ccc5cc[nH]c5c4)cc23)c1,.,4,.,?,.,.
Cc1ccc(C(CNC(=O)Nc2ccc(Cl)cc2)N2CCN(C)CC2)cc1 (stereo not drawn),?,-21,?,13µM*,?,?
CCCCC(=O)N(Cc1ccc(-c2ccccc2-c2nn[nH]n2)cc1)C(C(=O)O)C(C)C (stereo not drawn),15µM*,.,11µM*,.,.,.
O=C1[C@H](Cc2ccccc2)NCC=CC[C@H](c2ccco2)N1Cc1ccccc1,.,-31,.,?,.,.
CC(C)C(=O)N1CCN(c2ccccc2NC(=O)COc2ccc(C3CCCCC3)cc2)CC1,?,.,6%,?,-12%,7.9µM*
C[C@@H]1CNC(=O)c2c(C(=O)N[C@@H](Cc3c[nH]c4ccccc34)C(=O)OC(C)(C)C)ncn21,.,-9,.,.,.,.
CCC(=O)Nc1cc(-c2cc3ccccc3oc2=O)ccc1OC,85%,-3,2.9µM*,?,-13%,-23%
CCOC(=O)c1c(NC(=O)CN2CCN(C)CC2)sc(C(=O)Nc2ccccc2)c1C,13µM*,-8,0%,6.3µM*,-23%,?
CCOc1ccc(-n2nc3ccc(N)cc3n2)cc1,-8%,-93*,43%,-26%,.,.
